Six1-Eya2 inh: qHTS Assay for Inhibitors of the Six1/Eya2 Interaction | Homeobox protein SIX1 (Homo sapiens) + Protein phosphatase EYA2 (Homo sapiens), … | AlphaScreen GST-Six1/His-Eya2 binding, biochemical; hits give low values | activity change, % (no concentration beside the values) | 0.56% of 360,000 active | AID 651725, 2012; in the data active = activity change below about -65%; inconclusive = mostly about -30% to -63%
Target sequence (O00167 whole entry, looked up): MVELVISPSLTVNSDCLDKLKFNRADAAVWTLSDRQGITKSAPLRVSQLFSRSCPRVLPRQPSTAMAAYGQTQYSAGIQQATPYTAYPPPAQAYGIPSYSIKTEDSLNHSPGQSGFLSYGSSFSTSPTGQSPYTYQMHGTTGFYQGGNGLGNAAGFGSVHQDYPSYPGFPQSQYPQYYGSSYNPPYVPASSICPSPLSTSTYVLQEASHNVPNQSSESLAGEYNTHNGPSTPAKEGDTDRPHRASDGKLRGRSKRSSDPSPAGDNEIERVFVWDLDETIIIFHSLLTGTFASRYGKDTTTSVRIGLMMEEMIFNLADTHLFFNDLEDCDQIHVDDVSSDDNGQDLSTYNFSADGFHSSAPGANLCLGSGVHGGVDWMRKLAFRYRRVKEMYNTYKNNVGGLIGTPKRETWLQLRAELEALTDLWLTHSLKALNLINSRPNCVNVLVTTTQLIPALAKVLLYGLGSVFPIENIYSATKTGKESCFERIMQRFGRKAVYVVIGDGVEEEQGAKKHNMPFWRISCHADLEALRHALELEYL
Target sequence (Q15475 whole entry, looked up): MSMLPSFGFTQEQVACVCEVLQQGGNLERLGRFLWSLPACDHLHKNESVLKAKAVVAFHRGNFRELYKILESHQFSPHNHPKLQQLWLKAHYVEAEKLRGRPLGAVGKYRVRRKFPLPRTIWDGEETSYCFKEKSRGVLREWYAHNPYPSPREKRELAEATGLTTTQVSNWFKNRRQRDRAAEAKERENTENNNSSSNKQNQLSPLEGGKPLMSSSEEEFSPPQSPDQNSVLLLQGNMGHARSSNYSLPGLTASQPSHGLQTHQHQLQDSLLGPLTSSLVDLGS
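Six1/Eya2 binding was read as AlphaScreen signal after compounds were pinned into GST-Six1 plus His-tagged Eya2 (5X stock 250/500 nM) in pH 8.0 Tris/NaCl/TCEP buffer, beads added, then incubated 1 h, 37 C, dark.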
B2AR arrestin: qHTS assay of beta-arrestin-biased ligands of beta2-adrenergic receptor. Beta-2 adrenergic receptor (Homo sapiens), P07550. beta-arrestin recruitment to beta2AR, cell-based reporter. Potency, µM (doses to about 46.1 µM), for inactives: at the highest dose activation, usual class: activators. 0.02% of 330,000 active. AID 492947, 2010;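 also: potency is read from the fitted curve at half-maximal effect; 0% = DMSO controls and full agonism = EC100 isoproterenol or metaproterenol; nearly all actives have a fitted effect of over 65% in size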
L3MBTL1 inh: qHTS Assay for the Inhibitors of L3MBTL1 | AlphaScreen L3MBTL1–H3K9me1 peptide binding | Lethal(3)malignant brain tumor-like protein 1 (Homo sapiens), Q9Y468 | Potency, µM (doses to about 57.1 µM), without a hit: at the top dose activity, negative = inhibition, usual class: inhibitors | 0.66% of 230,000 active; also: potency is read from the fitted curve at half-maximal effect; nearly all actives have a fitted effect of over 60% in size
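L3MBTL1 50 nM + b-AHA-H3(1-15)K9me1 75 nM, 30 min RT; compound added, 30 min RT; streptavidin donor/Ni-chelate acceptor beads 10 ug/mL each final, 30 min RT dark; AlphaScreen read.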
CtBP-E1A blk: qHTS Assay for Inhibitors of the CtBP/E1A Interaction. AlphaScreen GST-E1A/His-CtBP binding, 1536-well; hits give low values. AID 651724, 2012. activity change, % (concentration not given with the values). 0.49% of 340,000 active. CtBP / adenovirus E1A interaction (AlphaScreen); in the data active = activity change below about -65%; inconclusive = mostly about -30% to -63%
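Steps: dispense buffer (Tris pH 8.0, NaCl 300 mM, TCEP 1 mM, BSA, Tween 20); add 5X protein mix (GST-E1A, His-CtBP, 125 nM each); pin 23 nL compound; 2 h at 37 °C, dark; add 5X beads (50 ug/mL); 1 h; read.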
Eya2 inh: qHTS Assay for Inhibitors of the Phosphatase Activity of Eya2. Protein phosphatase EYA2 (Homo sapiens), O00167. 0.006% of 330,000 active. recombinant Eya2, OMFP fluorescence dephosphorylation (OMFP is methylfluorescein phosphate). Potency, µM (highest dose often 76.9 µM), without a hit: at the highest dose activity, negative = inhibition, actives largely listed as inhibitors; also: potency is read from the fitted curve at half-maximal effect
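Eya2 (0.2 uM) preincubated 10 min at ambient with compound, then OMFP substrate added at 50 uM; 10 min reaction in 50 mM HEPES pH 7.5, 50 mM NaCl, 5 uM MgCl2, 0.05% BSA, 1 mM DTT. Fluorescence read at Ex 485/Em 525 nm.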
An asterisk follows results filed as active; ? = inconclusive; · = not tested or not shown; [ ] = remark or other dose. This is a sample that favours compounds with a hit; in the whole collection about 0.9% have one here. Unless noted, calls follow the shape of the dose curve; as a rule, active = well fitted curve in the direction sought with a large enough effect; inconclusive = small, poorly fitted or top-dose-only effect, or another doubt; inactive = no such curve, though single readings can be large; an effect the other way counts as inactive or inconclusive. Unless noted, % is scaled to controls: 0 for no effect and ±100 for the full control effect.

SMILES	Six1-Eya2 inh	B2AR arrestin	L3MBTL1 inh	CtBP-E1A blk	Eya2 inh
Cc1cccc(/C=N/N(CCO)C2=NS(=O)(=O)c3ccccc32)c1	?	-0.4%	11.6%	-80.9*	7.4%
CN1CCN(C(c2ccccn2)c2cc(Cl)c3cccnc3c2O)CC1 (stereo unspecified)	-89.3*	?	14.1µM*	·	5.5%
Oc1c(C=C2N=c3ccccc3=N2)sc(=S)n1-c1ccccc1	-0.6	0.4%	28.9%	2.9	-21.7%
O=[N+]([O-])c1ccc2c(c1)S(=O)(=O)C=C2	·	·	·	·	-0.7%
NC(c1csc(Nc2ccccn2)n1)c1ccccc1Cl (stereo unspecified)	-78.6*	·	·	-90.5*	·
CC(C)CN(C(=O)COC(=O)c1cc2c(s1)CCC2)C1CCS(=O)(=O)C1 (stereo unspecified)	-0.5	-0.2%	20µM*	5.2	0.3%
CCN(CC)CCCN(c1ccccc1)C1Cc2ccccc2C1	·	·	·	·	3.3%
O=C(c1cc(-c2ccc(Br)cc2)n[nH]1)N1CCN(C(=O)c2ccccc2Br)CC1	0.1	0.2%	·	·	-2.6%
Cc1cc(C(=O)NCc2ccccc2Cl)n(-c2ccccc2)n1	0.5	0.3%	·	2.3	2.9%
O=C(O)C1Nc2c(C(F)(F)F)ccc(Cl)c2C2C=CCC12 (stereo unspecified)	-5.3	0.1%	·	·	9.8%
O=C(CCCSc1ccc(Cl)cc1)Nc1cc(S(=O)(=O)N2CCOCC2)ccc1O	1.8	-0.1%	-4.8%	-2.8	-12.8%
CCNC(=S)NNC(=O)c1ccccn1	-95.3*	-2.6%	3.55µM*	-95.9*	6.0%
O=C1CCN(CCCN2CCC(=O)NC2=S)C(=S)N1	1.7	·	·	-10.4	·
Cc1cc(OCC(=O)NCCc2c[nH]c3ccccc23)c2c(C)cc(=O)oc2c1	5.3	-0.5%	·	0.3	7.4%
CC(C)(C)[C@H](NC(=O)c1ccc(N)c(Cl)c1)C(=O)N1CCC[C@H]1C(=O)N[C@H](C#N)Cc1nn[nH]n1	·	-0.1%	2.1%	·	4.5%
COc1ccc(NC(=O)CSc2nnc(-c3ccccn3)n2N)cc1Cl	-16.4	4.1%	?	-13.4	4.8%
CC(C)C(N)c1csc(Nc2ccccn2)n1 (stereo unspecified)	-83.2*	·	·	-90.7*	·
CN1CCN(C(c2ccc(C(F)(F)F)cc2)c2ccc3cccnc3c2O)CC1 (stereo unspecified)	?	4.5%	·	-84.1*	-2.1%
NC(=S)N=Nc1c(O)[nH]c2ccccc12	?	-0.7%	-4.3%	?	-2.0%
Nn1c(SCc2c(F)cccc2F)nnc1-c1ccccn1	?	3.5%	20µM*	?	6.2%
CC(C)C[C@H](NC(=O)C1OC1C(=O)O)C(=O)NCCCCN=C(N)N (stereo partly specified)	·	·	·	·	-4.4%
Cc1cccc2cccnc12	6.9	0.1%	-4.8%	4.3	-8.4%
C=CCN1C(=O)/C(=C/c2ccc(OC(C)=O)c(OCC)c2[N+](=O)[O-])SC1=S	?	-0.2%	39.8µM*	-22.5	-15.5%
Oc1ccc2ccccc2c1/C=N/Nc1nnc(-c2ncc[nH]2)c2ccccc12	-67.0*	-0.9%	·	-73.2*	6.5%
NC(c1csc(Nc2cnccn2)n1)c1ccccc1Cl (stereo unspecified)	-66.9*	·	·	-75.5*	·
SMILES	Six1-Eya2 inh	B2AR arrestin	L3MBTL1 inh	CtBP-E1A blk	Eya2 inh
CCOC(=O)C1=C(C)NC2=C(C(=O)CC(c3ccc(OC)c(OC)c3)C2)C1c1ccc(C)o1 (stereo unspecified)	-15.2	0.0%	-0.9%	-3.7	-9.8%
COc1ccccc1CNC(=O)CN1CCN(c2ccc(C(C)=O)cc2)CC1	1.7	0.1%	·	-14.4	18.6%
Nc1c(Cl)ncnc1N/N=C/c1ccc2ccccc2n1	-80.4*	?	?	-79.5*	0.9%
CCC(=Cc1ccccc1OC)c1ccncc1	7.4	·	·	2.4	·
COc1ccc(Cn2c(C)nc3c(c2=O)c2nc4ccccc4nc2n3Cc2ccco2)cc1	0.0	·	·	2.7	·
O=C(Cn1cncn1)N/N=C/c1cc([N+](=O)[O-])ccc1O	-91.1*	-0.5%	?	·	2.8%
